Source: PubChem BioAssay (National Center for Advancing Translational Sciences (NCATS))
In the library only some 8% were active in any assay of this set; here they are far more common.
LASV entry inh: blocks Lassa virus binding to or entry into cells; AID 540256; 300,000 tested, 1.2% active; Lassa virus pseudotype entry inhibition, cell reporter; Potency, µM (top dose mostly 37.9 µM), without a hit: top-dose activity change, negative = inhibition, hits mostly inhibitors; calls by dose curve; tested in HEK293 cells; also: potency is read from the fitted curve at half-maximal effect; % is scaled to controls: 0 for no effect and ±100 for the full control effect; nearly all actives have a fitted effect of over 50% in size
HCMV antiviral: inhibitors of human cytomegalovirus; activity change, negative = inhibition, % at 57.5 µM; HFF cells, HCMV-luciferase reporter, 72 h; hits give low values; 410,000 tested, 4.5% active; AID 1259415; in the data active = activity change below about -60%; inconclusive = no clear call, values can overlap the other calls; inactive = above about -39%; also: % is scaled to controls: 0 for no effect and ±100 for the full control effect
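HFF cells seeded 16 h at 37C, treated with compounds, infected with luciferase-reporter HCMV at MOI 1 PFU/cell; luciferase read at 72 h post infection, normalized to buffer-only and Salinomycin controls.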
HCV inh: blocks hepatitis C virus. Potency, µM (series often up to 41.8 µM), for inactives: at the top dose activity change, negative = inhibition, actives largely listed as inhibitors. Huh7.5.1 HCVcc-Cre infection, luciferase reporter, 44 h. AID 651820. 340,000 tested, 3.4% active; active = well fitted inhibition curve with a large enough effect; inconclusive = small, poorly fitted or top-dose-only effect, or another doubt; inactive = no such curve, though single readings can be large or run the other way; also: potency is read from the fitted curve at half-maximal effect; % is scaled to controls: 0 for no effect and ±100 for the full control effect
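Cells (1,000/well) were plated 4 h before compound, then infected with HCVcc-Cre virus (~0.5 moi). After 44 h further culture, infection was read as luciferase luminescence following a 15 min substrate incubation at room temperature.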
FMDV inh: foot and mouth disease virus antiviral activity; FMDV antiviral cell-based qHTS; Potency, µM (titrated, usually from 57.9 µM), for the others: at the highest dose activity change, negative = inhibition, actives largely listed as inhibitors; 410,000 tested, 1.2% active; calls by dose curve; tested in HEK293T cells; also: read-out not given here; potency is read from the fitted curve at half-maximal effect; % is scaled to controls: 0 for no effect and ±100 for the full control effect; nearly all actives have a fitted effect of over 45% in size
Marburg entry inh: inhibitors of Marburg virus binding or cell entry; Marburg virus pseudotyped entry inhibition, cell reporter; Potency, µM (doses to about 37.8 µM), for inactives: at the highest dose activity change, negative = inhibition, hits mostly inhibitors; 300,000 tested, 1.8% active; AID 540276; calls by dose curve; tested in HEK293 cells; also: potency is read from the fitted curve at half-maximal effect; % is scaled to controls: 0 for no effect and ±100 for the full control effect
SARS PLpro yeast: SARS-CoV PLP inhibition in yeast | S. cerevisiae expressing SARS-CoV PLpro, growth rescue | Potency, µM (doses to about 32.9 µM), for the others: at the top dose activity, positive = growth rescue, hits mostly activators | 330,000 tested, 0.19% active; calls by dose curve; also: potency is read from the fitted curve at half-maximal effect; 0% is about no effect; nearly all actives have a fitted effect of over 55% in size
The depositor's hits bear a star; [ ] = remark or other dose.

What do the screens show for `O=S(=O)(c1ccc(-c2csc(=Nc3ccc(OC(F)(F)Cl)cc3)n2CCCO)cc1)N1CCCC1`?
LASV entry inh: inconclusive; HCMV antiviral: -100*; FMDV inh: inconclusive; Marburg entry inh: inconclusive

How did Cc1ccc(NC(=O)Cn2ncn3c(cc4ccccc43)c2=O)cc1F do in these assays?
LASV entry inh: -14%[46.1 µM]; HCMV antiviral: 0; HCV inh: -9%; FMDV inh: -13%; Marburg entry inh: inconclusive

Results for COc1cc(/C=C/C(=O)Nc2cccc(S(=O)(=O)NC3=NCCCCC3)c2)ccc1OCC#N ?
LASV entry inh: -28%; HCMV antiviral: -31; HCV inh: 6.3µM*; FMDV inh: 4%; Marburg entry inh: inconclusive; SARS PLpro yeast: 7%

How did O=C(CN(C1CCCCC1)S(=O)(=O)c1ccccc1)NCc1ccco1 do in these assays?
LASV entry inh: -25%; HCMV antiviral: 22; HCV inh: -6%; Marburg entry inh: -1%; SARS PLpro yeast: 14%

Results for Cc1cc(C)nc(SCC(=O)NC2=NN=C(c3ccc(Br)cc3)CS2)n1 ?
LASV entry inh: -12%; HCMV antiviral: -92*; HCV inh: inconclusive; FMDV inh: inconclusive; Marburg entry inh: 0%; SARS PLpro yeast: -7%

What do the screens show for `COc1ccc(C(=O)c2cn(Cc3ccc(C)cc3)c3cc4c(cc3c2=O)OCO4)cc1`?
LASV entry inh: inconclusive; HCMV antiviral: -65*; FMDV inh: -25%; Marburg entry inh: inconclusive

Results for Nc1ccccc1C#CC(=O)c1ccccc1 ?
HCMV antiviral: -100*; HCV inh: inconclusive; FMDV inh: inconclusive; SARS PLpro yeast: -12%

Results for Cc1cc(C=O)c(C)c2c1[nH]c1ccccc12 ?
LASV entry inh: inconclusive; HCMV antiviral: -4; HCV inh: -26%; FMDV inh: 4%; Marburg entry inh: -3%

Results for CCOC(=O)N1CCN(C(=O)c2cn(CC)c3ccc(S(=O)(=O)N4CCCCC4)cc3c2=O)CC1 ?
HCMV antiviral: 11; HCV inh: 29%; FMDV inh: -9%; SARS PLpro yeast: -1%

Results for CC(C)c1[nH]nc2c1C(c1ccc(F)cc1)NC2=O (stereo unspecified) ?
HCMV antiviral: 34

What do the screens show for `CCOc1ccc(Br)cc1CC(=O)O`?
LASV entry inh: 2%; HCMV antiviral: 37; HCV inh: 22%; FMDV inh: -17%; Marburg entry inh: 11%

Results for O=C1NC[C@H](Cc2ccccc2)N(CC2CCN(CCCC3CCCC3)CC2)C1=O ?
HCMV antiviral: -33; HCV inh: 8%; FMDV inh: -8%

How did CNc1ncnc2ccc(-c3cccc(OC)c3)cc12 do in these assays?
FMDV inh: -28%

Results for CN(C)S(=O)(=O)N1CCC(c2ccc(F)cc2)C(COc2ccc3c(c2)OCO3)C1 (stereo unspecified) ?
LASV entry inh: inconclusive; HCMV antiviral: -29; HCV inh: inconclusive; FMDV inh: -13%; Marburg entry inh: 2.8µM*; SARS PLpro yeast: 3%

Results for COc1ccc(/C=N/NC(=O)c2nc(-c3ccccc3)cc(-c3ccccc3)n2)cc1 ?
LASV entry inh: inconclusive; HCMV antiviral: inconclusive; HCV inh: 10µM*; FMDV inh: -8%; Marburg entry inh: inconclusive; SARS PLpro yeast: 25%

How did COc1cc(/C=N/Nc2nc(Nc3ccc(C)cc3)nc(-n3nc(C)cc3C)n2)cc(OC)c1OC do in these assays?
LASV entry inh: inconclusive; HCMV antiviral: 21; HCV inh: inconclusive; FMDV inh: -7%; Marburg entry inh: inconclusive; SARS PLpro yeast: -4%

What do the screens show for `O=[N+]([O-])c1ccc(N2CCN(Cc3ccccc3)CC2)c2c1no[n+]2[O-]`?
HCMV antiviral: 53; FMDV inh: 28µM*

What do the screens show for `CNc1ccc(Br)cc(C(=O)/C=C/c2ccc(OC)cc2OC)c1=O`?
LASV entry inh: -1%; HCMV antiviral: -66*; HCV inh: -28%; FMDV inh: inconclusive; Marburg entry inh: -7%; SARS PLpro yeast: -29%

Results for CCC(=O)N1c2ccccc2CC1C(=O)NCCc1ccccc1C (stereo unspecified) ?
LASV entry inh: -11%[46.1 µM]; HCMV antiviral: -11; FMDV inh: -14%
